Structures are written as SMILES. About 83,000 compounds went through this panel and 20% of them were active in at least one assay; those are over-represented in the sample as a whole.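 How to read the values: 0–100, growth inhibition (40 = 60% inhibited); 0, no net growth; -100 to 0, cell death (-40 = 40% of starting cells died; -100 = all dead).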 A number with no mark means an inactive call. Activity calls are given as the source filed them. The calls were made as follows: active = growth percent below 10; inactive = the rest.

Common to all, as to test: NCI-60 one-dose screen, 48 h (100 = growth as untreated, 0 = no growth, -100 = all killed)
Conditions in all cases: 10 µM unless noted

The subject of experiment [1] is NCI-H23 lung.
Experiment [2] deals with NCI-H226 lung.
Experiment [3] has as its system NCI-H322M lung.
For experiment [4], the system named is HOP-62 NSCLC.
The subject of experiment [5] is NCI-H460 lung.
In experiment [6] the test system is HOP-92 NSCLC.
The test system of experiment [7] is NCI-H522 lung.
Experiment [8] has as its system A549/ATCC NSCLC.
For experiment [9], the system named is 786-0 renal.
Experiment [10] deals with COLO 205 colon.

For `CCC#CC[C@H]1C/C=C2/C(=O)C=C[C@@H]2C/C=C\CCCC(=O)O1`, the growth in experiment [1] was 20.4%; in experiment [2], -26.6% (active); in experiment [3], 45.4%; in [4], -3.46% (active); in [5], -38.1% (active); in [6], -5.7% (active). Also, the growth in experiment [7] was -29% (active); in [8], 0.732% (active); in experiment [9], -37.9% (active); in experiment [10], -22.7% (active).

`O=C(CC(O)c1ccncc1)c1ccccc1` (stereo not given): the growth in [1] is -18.6% (active); in experiment [2], 9.03% (active); in experiment [3], -8.53% (active); in [4] it was 22.9%; in experiment [5], 102%; in [6] it was 10.2%. In addition, the growth in experiment [7] is -36.6% (active); in experiment [8], 15.5%; in experiment [9] it was 9.96% (active); in [10], -54.7% (active).

As to `CCCOC(=O)C1(O)CCCC1`, the growth in [1] is 106%; in experiment [2], 92.9%; in experiment [3] it was 102%; in [4] it was 109%; in experiment [5] it was 108%; in [6] it was 89.8%. The growth in experiment [7] is 75%; in [8] it was 105%; in experiment [9], 105%; in experiment [10], 118%.

Consider `COc1cccc(-c2nc3sccn3c2-c2ccnc(NCCCNS(=O)(=O)c3ccccc3)n2)c1`, for which the growth in [1] is 36.1%; in [2] it was 23.3%; in experiment [3], 75.3%; in [4], 119%; in experiment [5], 53.7%; in experiment [6] it was 56.5%. The growth is 27.3% in experiment [7], 51.8% in [8], 62.6% in experiment [9] and 21.3% in [10].

In the case of `O=C(O)C(=Cc1c2ccccc2cc2ccccc12)C(=O)O`, the growth in experiment [1] was 91.3%; in [2] it was 109%; in experiment [3] it was 100%; in [4], 105%; in experiment [5], 112%; in [6] it was 105%. Moreover, the growth in experiment [7] is 89.7%; in experiment [8], 92.1%; in [9], 106%; in experiment [10] it was 113%.

`Cc1cc(C)c(NC(=O)c2sc3nc4c(cc3c2N)CN(Cc2ccccc2)CC4)c(C)c1`: the growth was 55.2% in experiment [1]; 49.5% in experiment [2]; 39.3% in [3]; 33.7% in experiment [4]; 10.8% in [5]; 37.7% in experiment [6]. The growth is 13.5% in experiment [7], 30.3% in [8], 39% in experiment [9] and 12.3% in experiment [10].

For the compound `COc1cccc(NC(=O)c2sc3nc4c(cc3c2N)CCCC4)c1`, the growth in experiment [1] was 32.3%; in experiment [2], 57.2%; in experiment [3], 38.9%; in experiment [4] it was 27.7%; in [5], 12%; in experiment [6] it was 43.6%. Also, the growth in experiment [7] is 4.31% (active); in [8], 17.4%; in [9], 34.3%; in experiment [10], 49.2%.

Turning to `COc1cc(/C=C/C(=O)c2ccccc2O)ccc1OCCCOc1cc2c(cc1OC)C(=O)N1CCC[C@H]1C=N2`, the growth is 3.19% (active) in [1]; -3.94% (active) in experiment [2]; -10.6% (active) in experiment [3]; 9.86% (active) in [4]; -18.1% (active) in [5]; -27.4% (active) in experiment [6]. Moreover, the growth in experiment [7] was -9.43% (active); in [8], 6.93% (active); in experiment [9] it was -44.8% (active); in experiment [10] it was -3.82% (active).

Regarding `Cc1cccc2cc(/C=C/C(=O)/C=C/c3ccc(Cl)cc3)c(=O)[nH]c12`, the growth in experiment [1] was 62.8%; in experiment [2], 62.1%; in experiment [3] it was 88.8%; in experiment [4], 64.6%; in [5] it was 73.1%; in experiment [6] it was 96.3%. Also, the growth in [7] is 48.4%; in experiment [8], 65.6%; in experiment [9] it was 14.5%; in [10] it was 37.8%.

For the compound `NC(C(=O)O)C(O)c1ccc(OCc2ccccc2)c(OCc2ccccc2)c1` (stereo not given), the growth in experiment [1] was 96.3%; in experiment [2], 99.2%; in experiment [3], 109%; in experiment [4], 88.7%; in experiment [5] it was 108%; in [6], 73.8%. Also, the growth in experiment [7] is 93.5%; in experiment [8] it was 93.4%; in [9], 98.7%; in experiment [10], 106%.

On to `O=C1CCC/C=C\C[C@H]2C=CC(=O)/C2=C/C[C@H](C/C=C\CC(F)(F)F)O1`, for which the growth in experiment [1] is -8.61% (active); in experiment [2] it was 8.07% (active); in experiment [3] it was 17.5%; in [4], -11.7% (active); in [5] it was -30.5% (active); in experiment [6] it was -24.4% (active). The growth was -50.8% (active) in experiment [7], 1.72% (active) in experiment [8], -73.9% (active) in experiment [9] and -44.4% (active) in experiment [10].

Regarding `O=S(=O)(NCCCNc1cc(-c2cn(-c3ccccc3)nc2-c2cccc(O)c2)ccn1)c1ccc(C(F)(F)F)cc1`, the growth in experiment [1] is 43.9%; in experiment [2], 49.6%; in [3] it was 49.8%; in experiment [4] it was 50.9%; in [5], 22.2%; in experiment [6], 29%. Besides, the growth was 69.7% in [7], 35.1% in experiment [8], -8.06% (active) in [9] and -57.3% (active) in experiment [10].
